Assay: viability profiling in RPMI8226 myeloma cells – cell-based, resazurin fluorescence, basal, 24 h, PK04 Diversity Set, profiling panel (AID 1180);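 note: RPMI8826 multiple myeloma cell line at 5000 cells per well; test concentration not given here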
Details: higher = more signal
Compound `CN1CCC(CCCO)=CC1c1ccc(CN2CCCC2)cc1` (stereo unspecified) has a z-score of -0.304. Compound `C=C[C@H](C)[C@@H](O)c1ccc(O)c2ccccc12` has a z-score of -0.791. For `COCCOC(=O)N1C(=O)[C@@]2(c3cc(C#CC4=CCCCC4)ccc31)[C@H](C(=O)N1CCc3cc(OC)c(OC)cc3C1)[C@H]1C(=O)O[C@H](c3ccccc3)[C@H](c3ccccc3)N1[C@@H]2c1ccccc1OCCO`, the z-score was -0.135. Compound `COC(=O)C1=CC(CCCO)=CC(C2CC2)N(Cc2sc3ccccc3c2Cl)C=C1C(=O)OC` (stereo unspecified) has a z-score of -0.691. With `NC(=O)NCC#Cc1ccc2c(c1)[C@]1(C(=O)N2)[C@H](C(=O)N2CCCCCCC2)[C@H]2C(=O)O[C@H](c3ccccc3)[C@H](c3ccccc3)N2[C@@H]1c1ccc(OCCO)cc1` the z-score was -0.831. With `COc1ccccc1CN1C(=O)c2ccccc2[C@@H](C(=O)NCCN2CCOCC2)[C@@H]1c1ccc(CO)cc1` the z-score was 0.154. For `O=c1cccc(C=Cc2ccccc2)o1`, the z-score was -0.0628. Work on `C=C[C@@H](COC(C)=O)N(Cc1ccc([N+](=O)[O-])cc1)S(=O)(=O)c1ccc(Br)cc1` yielded a z-score of 1.49. `CC(C)C(=C=CC[C@@H](O)c1ccccc1OCCO)C[C@@H](O)c1ccccn1` showed a z-score of 0.221. In the case of `CCCCC=C[C@@H](NC(=O)c1ccc(C(=O)OC)cc1)c1ccccc1`, the z-score is reported as 3.78. For `O=c1oc(-c2ccccc2)nc2cc(Br)ccc12`, the z-score was -0.194. Work on `C=CC(COC(C)=O)NS(=O)(=O)c1ccc(Br)cc1` (stereo unspecified) yielded a z-score of 0.404. With `CS(=O)(=O)CCOC(=O)C1=CC(CCCO)=CC(c2cccs2)N(Cc2cc3c(cc2Br)OCO3)C=C1C(=O)OCCS(C)(=O)=O` (stereo unspecified) the z-score was 0.0578. For `CCC[C@@H]1C=C(C(=O)O)[C@H](c2ccc(C)cc2)N1S(=O)(=O)c1ccc(C)cc1`, the z-score was -2.01. For `CC(C)NC(=O)[C@@H]1c2ccccc2C(=O)N(Cc2ccccc2)[C@H]1c1ccc(CO)cc1`, the z-score was -0.239. Work on `Cc1ccc(S[C@]2(C(=O)NCc3ccccc3)CC(=O)N(Cc3ccccc3)[C@@H]2c2ccc(CO)cc2)cc1` yielded a z-score of -0.0925. `COC(=O)c1ccc(C(O)C2C=CC3C(=O)N(C)C(=O)C3N2NC(=O)OC(C)(C)C)o1` (stereo unspecified) showed a z-score of -0.212. Work on `COc1ccc(C(=O)Nc2cccc(CN3C(=O)[C@]4(O[C@H](CC(=O)N5CCC[C@H]5CO)[C@@H]([Si](C)(C)c5ccc(OC)cc5)[C@@H]4C)c4ccccc43)c2)cc1` yielded a z-score of -4.84. With `CC(C)Cc1ccc(CN2CC[C@@H](NS(=O)(=O)c3ccccc3)C2)cc1` the z-score was -1.03. Compound `C=CCC(OC(C)=O)[C@@H]1[C@@H](N(Cc2cccc3ccccc23)C(=O)c2cccc3ccccc23)c2cc(OCCCO)ccc2N1C(=O)c1ccc2ccccc2n1` (stereo partly specified) has a z-score of -0.0685. For `COCCOC(=O)N1C(=O)[C@@]2(c3cc(C#CCNC(N)=O)ccc31)[C@H](c1ccc(OCCO)cc1)N1[C@H](c3ccccc3)[C@H](c3ccccc3)OC(=O)[C@H]1[C@@H]2C(=O)N1CCc2cc(OC)c(OC)cc2C1`, the z-score was 0.665. In the case of `O=C1C=CC(=O)[C@@H]2CC(COc3ccccc3)=C3[C@@H](CCc4ccccc4)OB(O)C[C@@H]3[C@H]12`, the z-score is reported as -0.664. Compound `[N-]=[N+]=NCc1ccccc1[C@@H]1OC(c2ccc(OCCCO)cc2)=N[C@]1(Cc1ccccc1N=[N+]=[N-])C(=O)NCc1ccccc1` has a z-score of -1.46. `NCCCCCCNC(=O)[C@H]1C[C@H]2C(=O)NCC(=O)N2[C@H]1c1cccc(OCCO)c1` showed a z-score of 1.08. Work on `CCCCCN1CC=CC23O[C@@H]4/C=C\CCC(C)OC(=O)C4[C@H]2C(=O)N(CCCCCO)[C@@H]3C1=O` (stereo partly specified) yielded a z-score of 0.522. Compound `O=C(NCc1ccccc1)[C@]1(CCS(=O)(=O)c2ccccc2)N=C(c2ccc(OCCCO)cc2)O[C@@H]1c1ccccc1` has a z-score of 0.253. For `C=CC(=C)C1=CCO[C@@H]1[C@H]1CCCN1S(=O)(=O)c1ccccc1[N+](=O)[O-]`, the z-score was 0.187. Compound `COc1ccc(C(=O)Nc2cccc(CN3C(=O)[C@@]4(O[C@@H](CCn5cc(CCO)nn5)[C@H]([Si](C)(C)c5ccc(OC)cc5)[C@H]4C)c4ccccc43)c2)cc1` has a z-score of -6.23. Work on `CCCC[C@H]1OB(O)C[C@H]2C1=C(C)C[C@H]1C(=O)N(Cc3ccccc3)C(=O)[C@H]12` yielded a z-score of 0.156. Compound `COc1ccc(NN2C(C(O)c3ccc(OC)c(OCc4ccccc4)c3)C=CC3C(=O)N(C4CCCCC4)C(=O)C32)cc1` (stereo unspecified) has a z-score of 0.0424. In the case of `COCC(=C=CC[C@H](O)c1ccc(OCCO)cc1)C[C@H](O)c1cc(Cl)cc(Cl)c1O`, the z-score is reported as 0.708. In the case of `O=C/C=C/c1ccc2c(c1)OCO2`, the z-score is reported as -0.211. `Cc1ccc(S[C@]2(C(=O)NCC(C)C)CC(=O)N(Cc3ccccc3Cl)[C@@H]2c2ccc(CO)cc2)cc1` gave a z-score of 0.405. In the case of `CN(C)C(=O)[C@]1(CCC(=O)OC(C)(C)C)N=C(c2ccc(OCCCO)cc2)O[C@@H]1c1ccccc1N=[N+]=[N-]`, the z-score is reported as 0.407. In the case of `[N-]=[N+]=NCc1ccccc1C[C@]1(C(=O)NCCN2CCOCC2)N=C(c2ccc(OCCCO)cc2)O[C@H]1c1ccccc1N=[N+]=[N-]`, the z-score is reported as -1.85. In the case of `O=C1O[C@H](c2ccccc2)[C@H](c2ccccc2)N2[C@H]1[C@@H](C(=O)Nc1nc3ccccc3s1)[C@]1(C(=O)Nc3ccccc31)[C@H]2c1ccc(O)cc1`, the z-score is reported as -2.81.

Source: PubChem BioAssay
